37 compounds from PubChem BioAssay AID651784 (National Center for Advancing Translational Sciences (NCATS), 2012) can be followed below.

SMILES strings stand for the structures. Inconclusive results are not listed. Calls of active or inactive are those of the source. Calls come from the whole dose curve; as a rule, active = well fitted inhibition curve with a large enough effect; inconclusive = small, poorly fitted or top-dose-only effect; inactive = no such curve, though single readings can be large or run the other way.
Potency is the fitted concentration of half-maximal effect.

The assay is described as follows: Acumen qHTS Assay for Inhibitors of the mTORC1 Signaling Pathway in MEF (Tsc2-/-, p53-/-) Cells: Hit Validation.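 For activity change, negative = inhibition: cells exposed to compound for 24 hours; plate controls were DMSO for no effect and 7.5 nM rapamycin control for full effect.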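 Note: phospho-rpS6 Ser235/236 immunofluorescence normalized to propidium iodide cell count; nearly all actives have a fitted effect of over 65% in size.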 Conditions: Acumen imaging; activity change, negative = inhibition: at 37.3 µM (top of the series). For orientation: Quantitative high-throughput screening tests each substance at several concentrations.
For `CCS(=O)(=O)c1ncc(Cl)c(C(=O)NCc2ccc(OC)cc2)n1`, the Potency was 6.56 µM (active). With `Cc1cc(-c2ccc(S(=O)(=O)Nc3cccc(C)c3C)s2)on1`, the Potency is 4.14 µM (active). Regarding `CCn1c(=O)sc2cc(NS(=O)(=O)c3ccc(F)c(C)c3)ccc21`, the activity change, negative = inhibition is -28.9%. In the case of `CCS(=O)(=O)c1ncc(Cl)c(C(=O)N2CCN(c3cccc(Cl)c3)CC2)n1`, the Potency is 1.31 µM (active). Regarding `COc1ccc(-c2[nH]nc3nc(-c4cc(OC)c(OC)c(OC)c4)cc(C(=O)O)c23)cc1`, the activity change, negative = inhibition stood at 15.4%. The same measure, in the same setting: with `CCCCOc1ccccc1C1CC(=O)Nc2ccc3ccccc3c21` (configuration not stated) the figure was -10.2%. In the case of `CC(C)CCNC(=O)C(=O)Nc1c2c(nn1-c1ccc(Cl)cc1)CSC2`, the Potency was 5.85 µM (active). For the compound `Cc1noc(/C=C/N(C)C)c1S(=O)(=O)N1CCCC(C(=O)Nc2ccc(F)cc2F)C1` (configuration not stated), the Potency was 1.85 µM (active). Same read-out and setting: with `CCSc1ccccc1C(=O)Nc1ccc(-c2nc3ccccc3s2)c(O)c1` the figure was 13.1 µM (active); with `O=C(Nc1ccccc1F)c1nc(S(=O)(=O)Cc2ccccc2F)ncc1Cl`, 2.93 µM (active). For the compound `Cc1cccc(C(=O)Nc2c3c(nn2-c2ccc(Cl)cc2)CS(=O)(=O)C3)c1`, the activity change, negative = inhibition is 12.6%. Consider `O=C(NC1CCN(Cc2ccccc2)CC1)c1ccc(Cn2c(=O)c3ccccc3n(Cc3ccc(F)cc3)c2=O)cc1`, for which the Potency is 3.69 µM (active).

`CCCN1C(=O)C(Cc2nc3ccccc3c(=O)n2CC)c2cc(Br)ccc21` (configuration not stated): the activity change, negative = inhibition worked out at 4.78%. Same read-out and setting: to `O=C(Cn1cc(SCc2ccccc2)c2ccccc21)N1CCCCCC1` belongs 15.1%; to `CCCS(=O)(=O)c1c(S(=O)(=O)CCC)c2cc(C(C)(C)C)ccn2c1C(=O)c1ccc(OC)c(OC)c1`, -5.67%; to `CC(C)S(=O)(=O)c1oc(-c2ccc(F)cc2)nc1S(=O)(=O)c1ccc(F)cc1`, -95%. For `Cc1nn(CCCC(=O)NCc2ccccc2)c(=O)c2c1sc1ccccc12`, the activity change, negative = inhibition came to 13.7%. Consider `CCN1C(=O)c2ccccc2Sc2ccc(NC(=O)Cc3ccc(OC)cc3)cc21`, for which the Potency is 4.14 µM (active). As to `COc1ccc2c(c1)CCc1c(C(=O)Nc3c(C)nn(Cc4ccc(Cl)cc4)c3C)noc1-2`, the activity change, negative = inhibition is -75.9%. For the compound `O=c1oc2ccccc2cc1-c1cn2cc(Cc3ccccc3F)sc2n1`, the Potency is 16.5 µM (active). On to `O=C(Cn1c(=O)n(Cc2ccc3c(c2)OCO3)c(=O)c2ccc(C(=O)NC3CCCCC3)cc21)Nc1ccccc1F`, for which the activity change, negative = inhibition is -94.5%. As to `COc1ccccc1CNC(=O)CCCn1c(=O)c2cccn2c2ccccc21`, the activity change, negative = inhibition is -1.89%. `Cc1ccc(-c2nnc(Nc3cccc(Cl)c3)c3ccccc23)cc1S(=O)(=O)N1CCN(C)CC1`: the activity change, negative = inhibition is -42.6%. For the compound `CCCCOc1ccc(CN2C(=O)C(=O)c3cc(Br)cc(C)c32)cc1OC`, the Potency is 4.65 µM (active). On the same count and under the same terms, with `Cc1cccc(N2CCN(c3ncnc4c3nc3n4CCCCC3)CC2C)c1` (configuration not stated) the figure was 3.29 µM (active). On to `Cc1ccc(C(=O)c2cn(CC(=O)NCc3ccccc3Cl)c3nc(C)ccc3c2=O)cc1`, for which the activity change, negative = inhibition is -14.2%. Still for that read-out and setting: with `NS(=O)(=O)c1cc(C(=O)O)c(NCc2ccco2)cc1Cl` the figure was 34.6%. In the case of `Cc1cccc(NC(=O)Cn2cc(C(=O)C3CCCCC3)c3ccccc32)c1C`, the Potency is 1.04 µM (active). Regarding `COc1ccc(Cl)cc1C1CC(=O)Nc2cc3c(cc21)OCCO3` (configuration not stated), the activity change, negative = inhibition was -26.9%. As to `CCOC(=O)N1CCN(Cc2nc3cc(NC(=O)c4ccc([N+](=O)[O-])cc4)ccc3n2C(C)C)CC1`, the activity change, negative = inhibition is -17.8%. The same measure, in the same setting: with `COc1ccc(N2CCN(C(=O)C3CCN(Cc4nc(-c5ccc(Cl)cc5)oc4C)CC3)CC2)cc1` the figure was -10.9%. With `COc1cc(C(=O)NC(c2ccccc2Cl)c2cc(Cl)c3cccnc3c2O)cc(OC)c1OC` (configuration not stated), the Potency is 2.33 µM (active).

For `CCOC(=O)c1ccc(N2C(=O)c3n[nH]c(C)c3C2c2cccc(Br)c2)cc1` (configuration not stated), the activity change, negative = inhibition came out at 4.8%. With `COc1cccc(-n2c(-c3ccc(C)cc3)cc3c2CC(C)(C)CC3=O)c1`, the activity change, negative = inhibition is -34.9%. As to `COc1cc(Cl)c(C)cc1Nc1c2c(nc3ccccc13)CCC2`, the Potency was 0.927 µM (active). On to `COc1ccc(NC(=O)CCS(=O)(=O)c2nc(-c3cccs3)cc(C(F)(F)F)n2)cc1OC`, for which the activity change, negative = inhibition was -87.3%. `Cc1ccccc1S(=O)Cc1ccc(C(=O)N2CCN(c3cccc(C)c3C)CC2)o1` (configuration not stated): the Potency is 6.56 µM (active).
